Avidin fluor – green autofluorescence of compounds with avidin beads – biophysical, 488/530 nm, flow cytometry, artefact control, profiling panel. compound fluorescence 488/530 nm; stronger effect = higher value. fluorescence (KMESF) at 10 µM. 220,000 compounds, 0.38% hits; in the data active means fluorescence above about 47
RGS7-Gao – RGS7-Galphao binding modulators, primary screen, biochemical, multiplexed bead flow cytometry; actives lie on both sides; AID 1439, 2008; Guanine nucleotide-binding protein G(o) subunit alpha (Homo sapiens), P09471; binding response (% of control), % at 10 µM; 220,000 compounds, 0.35% hits; in the data active means binding response below about 49% or above about 150%; inconclusive means no clear call, values can overlap the other calls; inactive means in between;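 further: fluorescent Galphao held in activated GDP-AlF4 state binding bead-coupled RGS7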
Target sequence (P09471 whole entry, looked up): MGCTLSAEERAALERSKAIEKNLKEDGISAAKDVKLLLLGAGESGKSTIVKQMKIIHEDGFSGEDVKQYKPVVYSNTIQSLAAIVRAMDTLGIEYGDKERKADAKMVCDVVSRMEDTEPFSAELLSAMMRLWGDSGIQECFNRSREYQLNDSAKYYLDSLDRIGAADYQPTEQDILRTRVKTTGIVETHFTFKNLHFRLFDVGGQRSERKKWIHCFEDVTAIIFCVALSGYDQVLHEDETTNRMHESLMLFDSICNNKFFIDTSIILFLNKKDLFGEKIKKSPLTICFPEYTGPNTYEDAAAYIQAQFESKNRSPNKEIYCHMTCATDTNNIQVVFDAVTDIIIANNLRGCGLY
RGS8-Gao reg – RGS8-Galphao binding modulators, primary screen, biochemical, multiplexed bead flow cytometry. 220,000 compounds, 0.34% hits. Guanine nucleotide-binding protein G(o) subunit alpha (Homo sapiens), P09471. response (percent of control binding), % at 10 µM. actives lie on both sides; in the data active means response below about 60% or above about 140%; inactive means in between;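 further: Galphao activated as the GDP aluminium fluoride complex binding bead-coupled RGS8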
RGS16-Gao HTS – modulators of RGS16 binding to Galphao, primary screen, biochemical, human proteins, multiplexed bead flow cytometry; Regulator of G-protein signaling 16 (Homo sapiens) + Guanine nucleotide-binding protein …; bead-based flow cytometry RGS16-Galphao binding, fluorescence; actives lie on both sides; binding response (% of control), % at 10 µM; 220,000 compounds, 0.38% hits;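 further: Galphao activated by GDP with aluminum fluoride before binding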
RGS4-Gao reg – modulators of RGS4 binding to Galphao, primary screen, biochemical, multiplexed bead flow cytometry; 220,000 compounds, 0.33% hits; actives lie on both sides; binding response (% of control), % at 10 µM; Guanine nucleotide-binding protein G(o) subunit alpha (Homo sapiens), P09471; in the data active means binding response below about 49% or above about 150%; inactive means in between;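 further: fluorescent Galphao activated with aluminum fluoride binding bead-coupled RGS4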
GSH bead fluor – compound fluorescence on glutathione beads, profiling panel, artefact control, biophysical, 488/530 nm, flow cytometry | GSH beads flow cytometry, compound fluorescence 488/530 nm; stronger effect = higher value | fluorescence (KMESF) at 10 µM | 190,000 compounds, 0.25% hits | AID 1776, 2009; in the data active means fluorescence above about 89;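 further: glutathione beads carrying GST-tagged Bcl family fusion proteins plus one bare bead set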
RGS-Gao – modulators of RGS–Galpha-o binding, primary screen, biochemical, multiplexed beads, flow cytometry, RGS4/7/8/16/19; shares compounds with RGS16-Gao HTS; multiplexed bead flow cytometry; RGS4–Galpha-o binding response, % at 10 µM; 1,600 compounds, 99% hits;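 further: fluorescently labeled Galpha-o bound to GDP with aluminium fluoride binding biotinylated RGS beads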
Target sequence (P09471 whole entry, looked up): as above
Target sequence (P49798 whole entry, looked up): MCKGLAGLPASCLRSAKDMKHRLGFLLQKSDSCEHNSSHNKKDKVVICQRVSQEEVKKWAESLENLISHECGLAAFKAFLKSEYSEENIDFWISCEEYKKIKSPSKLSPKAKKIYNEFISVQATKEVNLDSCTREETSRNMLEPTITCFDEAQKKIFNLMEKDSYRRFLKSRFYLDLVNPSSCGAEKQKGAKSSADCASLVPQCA
Avidin counter – disruption of biotin probe capture by avidin, counter-screen for RGS protein interaction modulators, biochemical, flow cytometry, bead-based; shares compounds with RGS16-Gao HTS; streptavidin beads, fluorescein-biotin binding; inhibition, % at 10 µM; 1,700 tested, under 10 active; AID 1783, 2009;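 active means inhibition above 50%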;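 further: median green fluorescence of gated singlet beads compared with DMSO control wells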
RGS8-Gao confirm – RGS8-Galphao binding modulators, confirmation, biochemical, multiplexed bead flow cytometry, single concentration; shares compounds with RGS16-Gao HTS; bead-based flow cytometry RGS8-Galphao binding, fluorescence; actives lie on both sides; binding response (% of control), % at 10 µM; 1,700 compounds, 3% hits; AID 1836, 2009; in the data active means binding response below about 72% or above about 130%; inactive means in between;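 further: Galphao activated as GDP AlF4 complex before binding bead RGS8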
RGS7-Gao single – RGS7-Galphao binding modulators, confirmation, biochemical, multiplexed bead flow cytometry, single concentration; response (percent of control binding), % at 10 µM; shares compounds with RGS16-Gao HTS; 1,700 compounds, 7.8% hits; bead-based flow cytometry RGS7-Galphao binding; actives lie on both sides; AID 1837, 2009; in the data active means response below about 75% or above about 130%; inactive means in between;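 further: fluorescent Galphao activated with GDP and aluminum fluoride binding bead-coupled RGS7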
RGS16-Gao single – modulators of RGS16-Galphao protein binding, confirmation, biochemical, single concentration, multiplexed bead flow cytometry; bead-based flow cytometry; actives lie on both sides; shares compounds with RGS16-Gao HTS; response (% of control binding), % at 10 µM; AID 1838, 2009; 1,700 compounds, 4% hits; in the data active means response below about 74% or above about 130%; inactive means in between;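 further: Galphao activated as the GDP aluminium fluoride complex binding bead-coupled RGS16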
RGS4-Gao single – modulators of RGS4-Galphao protein binding, confirmation, biochemical, single concentration, multiplexed bead flow cytometry; shares compounds with RGS16-Gao HTS; actives lie on both sides; binding response (% of control), % at 10 µM; 1,700 compounds, 4% hits; AID 1840, 2009; in the data active means binding response below about 74% or above about 130%; inactive means in between
RGS19-Gao conf – regulators of RGS19-Galphao binding, confirmation, biochemical, single point, multiplexed bead flow cytometry. shares compounds with RGS16-Gao HTS. bead-based flow cytometry RGS19-Galphao binding; actives lie on both sides. response (percent of control binding), % at 10 µM. 1,700 compounds, 5% hits. AID 1841, 2009; in the data active means response below about 50% or above about 160%; inactive means in between
Of the large screens only hits and unclear results are named; the others gave an inactive call (follow-up assays come after a bar, where shown); [ ] = another dose, or the depositor's remark. A selection: hits, their analogues and other compounds. The true share with any hit is near 1.2%. Unless noted, how the calls were made is not given here.

O=C(Nc1cccc2ncccc12)c1ccc(Br)c([N+](=O)[O-])c1	RGS8-Gao reg 150[activator] | RGS-Gao 120 | Avidin counter inactive | RGS8-Gao confirm inactive | RGS7-Gao single inactive | RGS16-Gao single inactive | RGS4-Gao single inactive | RGS19-Gao conf inactive
Cc1ccc(CS/C(Nc2ccccc2C)=C(\C#N)C(=O)NCc2ccco2)c(C)c1	none
Cc1ccc(N2C(=O)C3CCC(C)(C2=O)C3(C)C)cc1 (centres undefined)	RGS7-Gao inconclusive (no result: GSH bead fluor)
COc1ccc(OCCOc2ccccc2[N+](=O)[O-])cc1	RGS16-Gao HTS 180[activator] | RGS-Gao 117 | Avidin counter inactive | RGS8-Gao confirm inactive | RGS7-Gao single inactive | RGS16-Gao single inactive | RGS4-Gao single inactive | RGS19-Gao conf inactive
CCOc1ccccc1N1CCN(C(=O)c2ccc3[nH]c4c(c3c2)CCCC4)CC1	RGS16-Gao HTS 24 | RGS-Gao 84 | Avidin counter inactive | RGS8-Gao confirm inactive | RGS7-Gao single inactive | RGS16-Gao single inactive | RGS4-Gao single inactive | RGS19-Gao conf inactive
O=C(O)CCC(=O)Nc1sc2c(c1C(=O)Nc1cccc3ccccc13)CCCCC2	RGS7-Gao 191[activator], RGS8-Gao reg 174[activator], RGS4-Gao reg 193[activator] | Avidin counter inactive | RGS8-Gao confirm inactive | RGS7-Gao single inactive | RGS16-Gao single inactive | RGS4-Gao single inactive | RGS19-Gao conf inactive
Cc1ccc(NC(=O)CCN2C(=O)OC(C)(C)C2(C)O)cc1 (centres undefined)	none
COc1ccc(NC(=O)CC2SC(=N)N(c3ccccc3)C2=O)c(OC)c1 (centres undefined)	RGS7-Gao 4.1, RGS8-Gao reg 8.2, RGS16-Gao HTS -5.4, RGS4-Gao reg 4.8 | Avidin counter inactive | RGS8-Gao confirm inactive | RGS7-Gao single inactive | RGS16-Gao single inactive | RGS4-Gao single inactive | RGS19-Gao conf inactive
CSc1nc(-c2ccccc2)nn1S(=O)(=O)c1ccc(Cl)cc1	none
C=CCNCCCOc1ccc(C)cc1Br	RGS16-Gao HTS 24.1 | RGS-Gao 89.8 | Avidin counter inactive | RGS8-Gao confirm inactive | RGS7-Gao single inactive | RGS16-Gao single inactive | RGS4-Gao single inactive | RGS19-Gao conf inactive
COC(=O)c1ccccc1NC(=O)CN1C(=O)CSC1=O	none (no result: Avidin fluor, RGS7-Gao, RGS8-Gao reg, RGS16-Gao HTS, RGS4-Gao reg) | Avidin counter inactive | RGS8-Gao confirm inactive | RGS7-Gao single inactive | RGS16-Gao single inactive | RGS4-Gao single inactive | RGS19-Gao conf inactive
O=C(/C=C/c1ccc2c(c1)OCO2)Nc1nc2ccc(F)cc2s1	RGS7-Gao inconclusive (no result: GSH bead fluor)
CCCOC(=O)c1ccc(NC(=O)c2ccccc2OC)cc1	none
O=C(CNC(=O)/C(=C\c1ccccc1)NC(=O)c1ccc(Br)cc1)OCc1ccccc1	none
CNC(=S)Nc1cccc(S(=O)(=O)NC2=NCCC2)c1	none
CS(=O)(=O)N1N=C(c2ccco2)CC1c1ccc(Cl)cc1Cl (centres undefined)	none
NS(=O)(=O)c1ccc(CCNC(=O)C2CCC(Cn3c(=S)[nH]c4ccccc4c3=O)CC2)cc1 (centres undefined)	RGS7-Gao 17, RGS8-Gao reg 13, RGS16-Gao HTS 11, RGS4-Gao reg 22 | Avidin counter inactive | RGS8-Gao confirm inactive | RGS7-Gao single inactive | RGS16-Gao single inactive | RGS4-Gao single inactive | RGS19-Gao conf inactive
Cc1cc(NC(=O)CN2C(=O)NC3(CCC(C)CC3)C2=O)no1 (centres undefined)	RGS7-Gao 23, RGS8-Gao reg 23, RGS4-Gao reg 24 | Avidin counter inactive | RGS8-Gao confirm inactive | RGS7-Gao single inactive | RGS16-Gao single inactive | RGS4-Gao single inactive | RGS19-Gao conf inactive
Cc1cc2ncn(CC3CC3(Cl)Cl)c2cc1C (centres undefined)	RGS7-Gao inconclusive
O=C(NNC(=S)NC1CCCCC1)c1ccccc1O	RGS7-Gao inconclusive
Cc1nn(C)cc1C(C(=O)NC1CCCCC1)N(Cc1ccccc1Cl)C(=O)c1cnccn1 (centres undefined)	none
CCCc1nc(SCC(=O)Nc2nnc(SCC)s2)c2c(=O)n(C)c(=O)n(C)c2n1	RGS7-Gao 44, RGS8-Gao reg 59 | RGS-Gao 54
CN1CCN(NC(=O)CN2C(=O)S/C(=C\c3c(Cl)cccc3Cl)C2=O)CC1	none
CCCC(CCC)C(=O)Nc1ccc2c(c1)N(C(=O)CN1CCN(C)CC1)c1ccccc1CC2	RGS16-Gao HTS 253[activator] | RGS-Gao 121 | Avidin counter inactive | RGS8-Gao confirm inactive | RGS7-Gao single inactive | RGS16-Gao single inactive | RGS4-Gao single inactive | RGS19-Gao conf inactive
COc1ccc(C(=S)N2CCC(C(N)=O)CC2)cc1Br	RGS7-Gao inconclusive
CN(C(=S)Nc1ccc(Oc2ccccc2)cc1)C1CCCCC1	RGS16-Gao HTS 14 | RGS-Gao 87 | Avidin counter inactive | RGS8-Gao confirm inactive | RGS7-Gao single inactive | RGS16-Gao single inactive | RGS4-Gao single inactive | RGS19-Gao conf inactive

Assay outcomes from PubChem BioAssay.
